The values that follow come from the supplement of paper PMC12636033.

± gives the standard deviation of the averaged measurements. In all, about 33,000 sequences were measured (“E-score (rank enrichment, -0.5 to 0.5)”: median about -0.0068, highest 2% from about 0.24 on). What follows is part of a selection rich in the highest values, with near analogues and random picks from the rest.

For this assay, the system named is muMax20 (Max(13-93) K31hArg/K57hArg, M65Nle). The experiment in a line: PBM 8-mer E-score (E-score (rank enrichment, -0.5 to 0.5)); higher = stronger preferential binding. As for the experimental part: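 Protein binding microarray (universal PBM chip covering all 10-mers in fixed probe flanks) with chemically synthesized human Max(13-93) bHLH-LZ analogs (not full-length Max) bearing noncanonical residues (hArg, Tha, Aib, Nle at 65) and aromatic Cys staples. Read-out per 8-mer (and its reverse complement): E-score (rank-based enrichment, -0.5 to 0.5) and Z-score of median probe intensity.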
For the sequence ATTAAGTG, the “PBM 8-mer E-score” value is 0.148 ± 0.031. On to ACACATGC, for which the “PBM 8-mer E-score” value was 0.22 ± 0.019.

On to AACCACGT, for which the “PBM 8-mer E-score” value came to 0.369 ± 0.057. In the case of AAAAACAC it was 0.283 ± 0.042. For the sequence AAACGGGC, the “PBM 8-mer E-score” value is 0.0187 ± 0.03. Then CTTATATC, with 0.137 ± 0.08; and ATACATAT, with 0.254 ± 0.075. In the case of ACACGTCG, the “PBM 8-mer E-score” value was determined as -0.148 ± 0.048. Then CAAACACG, with 0.292 ± 0.006; and CATAAGAG, with 0.0912 ± 0.02; and CCGTGACG, with -0.149 ± 0.01. In the case of CTGTGTGA it was 0.134 ± 0.012. In the case of ATATTAAC it was 0.196 ± 0.0065.

In the case of CTGTAATA, the “PBM 8-mer E-score” value stood at 0.175 ± 0.023. Then GGGCGGGA, with 0.256 ± 0.051; and ATACATCA, with 0.21 ± 0.061; and CACATAAA, with 0.2193 ± 0.00038. Then GATGTGTA, with 0.17 ± 0.024. In the case of AATATTGT it was 0.256 ± 0.006; in that of CATAATTA, 0.237 ± 0.031.

On to ACGCGTGC, for which the “PBM 8-mer E-score” value is 0.253 ± 0.042. In the case of CCAATAAG, the “PBM 8-mer E-score” value was -0.0178 ± 0.017. CTATACGC: the “PBM 8-mer E-score” value was -0.00851 ± 0.07. In the case of CCTTTACA it was 0.173 ± 0.094. With CTCAGAGC, the “PBM 8-mer E-score” value worked out at -0.28 ± 0.041. In the case of AATTGTAA it was 0.196 ± 0.011. Then AAAACAGG, with -0.0042 ± 0.15; and ACCGGACT, with -0.151 ± 0.13; and CAATTCAA, with 0.0283 ± 0.0014. Consider CCGTGTCG, for which the “PBM 8-mer E-score” value is -0.1658 ± 0.00081. In the case of ATTTCATC it was 0.17 ± 0.077; in that of CTAAAGTC, -0.208 ± 0.11. Then ACGTGAGA, with 0.168 ± 0.054; and CCCGTCTC, with -0.0114 ± 0.0032. As to TTCCCGAA, the “PBM 8-mer E-score” value is -0.0933 ± 0.0092. Then TGAAGACA, with -0.094 ± 0.12; and AGTTGCAG, with 0.0866 ± 0.039; and AACATGAA, with 0.0865 ± 0.011. Regarding AATACCTA, the “PBM 8-mer E-score” value was 0.214 ± 0.067. Then CCGTGGTA, with -0.0136 ± 0.0022; and GGAATTAA, with 0.1996 ± 0.0018; and AAGGATAA, with 0.149 ± 0.041.

As to AGACATAG, the “PBM 8-mer E-score” value is -0.014 ± 0.18. In the case of CTAGGGAA it was 0.00576 ± 0.011; in that of CTTGAGTC, -0.0129 ± 0.11; in that of TGAATCCA, 0.0507 ± 0.048. In the case of ATATATTA it was 0.225 ± 0.056. Consider GCCGTACA, for which the “PBM 8-mer E-score” value was 0.042 ± 0.14. Consider ATAGAAAT, for which the “PBM 8-mer E-score” value turned out to be 0.15 ± 0.089. In the case of ACTATTAA, the “PBM 8-mer E-score” value was 0.149 ± 0.011.

Turning to CACCCCTC, the “PBM 8-mer E-score” value is 0.11 ± 0.013. With TACGTGAA, the “PBM 8-mer E-score” value is 0.144 ± 0.01. For the sequence TATTAAAA, the “PBM 8-mer E-score” value stood at 0.226 ± 0.062.

On to AACGGAGT, for which the “PBM 8-mer E-score” value was found to be -0.013 ± 0.052. Then GCACGTCC, with -0.0223 ± 0.063.

Regarding TAACGGTA, the “PBM 8-mer E-score” value was determined as 0.204 ± 0.011.

As for CATGTGAC, the “PBM 8-mer E-score” value worked out at 0.314 ± 0.075.

For the sequence ATCTCAGC, the “PBM 8-mer E-score” value was -0.206 ± 0.11.

As for ATAAAAAG, the “PBM 8-mer E-score” value was 0.328 ± 0.066. In the case of ATTATAAA, the “PBM 8-mer E-score” value was determined as 0.296 ± 0.053. In the case of CGGCGGGA it was -0.2043 ± 0.0015; in that of AATGTTGA, -0.00564 ± 0.1; in that of CACTATAA, 0.0282 ± 0.15. In the case of CATAAATG it was -0.0552 ± 0.089; in that of GCGGCATA, -0.00641 ± 0.021. For AGACATAT, the “PBM 8-mer E-score” value stood at 0.29 ± 0.014. With GTATAGTA, the “PBM 8-mer E-score” value was found to be 0.227 ± 0.0046. For AATAAGGG, the “PBM 8-mer E-score” value is 0.11 ± 0.12. Then ACAAACGT, with 0.0903 ± 0.12; and CAGAACTA, with -0.169 ± 0.18; and ATTGTATA, with 0.131 ± 0.13. In the case of CCCGAGCA, the “PBM 8-mer E-score” value was found to be 0.00085 ± 0.0024. Take ACATATAT: the “PBM 8-mer E-score” value worked out at 0.323 ± 0.054.

Turning to AAACGAGT, the “PBM 8-mer E-score” value was 0.044 ± 0.013. In the case of ATAGCGCG it was 0.0731 ± 0.084; in that of AAAGCAGA, 0.176 ± 0.01.

As for CTGAGCAC, the “PBM 8-mer E-score” value is -0.0319 ± 0.049. Then CACCTAGC, with 0.0921 ± 0.017; and ACCGGAGC, with -0.286 ± 0.0054; and GACGTTGA, with 0.0147 ± 0.11. Then ATATAAAT, with 0.308 ± 0.0047; and CATTTTAC, with 0.188 ± 0.026; and ACCATGTG, with 0.359 ± 0.078. As for ACAATAAG, the “PBM 8-mer E-score” value was 0.21 ± 0.021. With ATAGCAAT, the “PBM 8-mer E-score” value worked out at 0.1707 ± 0.0013. In the case of ATAAGGTA, the “PBM 8-mer E-score” value turned out to be 0.244 ± 0.019. In the case of CGCAGGGA it was -0.135 ± 0.074; in that of ACCACGCG, 0.3 ± 0.11. In the case of CGTCTCGC it was -0.117 ± 0.017.

Regarding CCTGCCCC, the “PBM 8-mer E-score” value is -0.167 ± 0.078. Then CGATTACC, with -0.0103 ± 0.049; and CAAAACCC, with 0.145 ± 0.0083; and ATAAACTC, with 0.117 ± 0.039. In the case of CAGACAGA it was -0.0661 ± 0.06; in that of CATCTCAC, -0.0239 ± 0.23; in that of CATAATAA, 0.216 ± 0.021. Then ATAAATAG, with 0.167 ± 0.075; and AAAACTTT, with 0.133 ± 0.058; and AATGAATT, with 0.238 ± 0.013.

Turning to GTTTTATA, the “PBM 8-mer E-score” value was 0.261 ± 0.059.

On to ATAGTAGA, for which the “PBM 8-mer E-score” value is 0.253 ± 0.031.
